Source: PubChem BioAssay AID1347418 (Sanford-Burnham Center for Chemical Genomics, 2020)
Hit rate of the full screen: of about 1,300 compounds, about 750 (58%) were called active. This is one part of the list.

Each molecule was assayed against Sulfhydryl oxidase 1 (Homo sapiens) (UniProt O00391) (assay: inhibition of human sulfhydryl oxidase QSOX1 – biochemical, ROS-Glo H2O2 luminescence, HTS, primary screen (AID 1347418)). Conditions: recombinant QSOX1, ROS-Glo H2O2 luminescence; at 12.5 µM; active compounds read high; active = any value above zero.
Sulfhydryl oxidase 1 (Homo sapiens), sequence (O00391 whole entry, looked up): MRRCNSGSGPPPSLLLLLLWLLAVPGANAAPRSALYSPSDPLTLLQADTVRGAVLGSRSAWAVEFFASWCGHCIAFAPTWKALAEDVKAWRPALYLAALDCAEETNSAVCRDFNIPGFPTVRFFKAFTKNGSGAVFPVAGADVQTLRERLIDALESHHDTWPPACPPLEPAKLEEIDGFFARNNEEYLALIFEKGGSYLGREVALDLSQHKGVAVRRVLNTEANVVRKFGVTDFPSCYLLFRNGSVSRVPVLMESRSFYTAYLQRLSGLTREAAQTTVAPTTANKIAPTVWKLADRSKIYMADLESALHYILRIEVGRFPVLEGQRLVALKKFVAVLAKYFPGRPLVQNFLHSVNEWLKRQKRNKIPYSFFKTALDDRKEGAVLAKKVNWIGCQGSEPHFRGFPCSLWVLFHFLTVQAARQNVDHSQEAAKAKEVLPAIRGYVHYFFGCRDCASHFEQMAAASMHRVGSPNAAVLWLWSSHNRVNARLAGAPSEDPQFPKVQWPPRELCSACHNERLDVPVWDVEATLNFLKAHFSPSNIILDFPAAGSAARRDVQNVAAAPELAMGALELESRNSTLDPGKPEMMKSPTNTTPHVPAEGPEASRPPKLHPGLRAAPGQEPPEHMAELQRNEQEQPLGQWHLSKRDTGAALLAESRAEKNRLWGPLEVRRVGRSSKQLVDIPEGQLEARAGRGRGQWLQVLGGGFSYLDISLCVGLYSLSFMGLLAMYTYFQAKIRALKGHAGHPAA

Row | Structure (SMILES) | inhibition
1 | C[C@]12CCC(=O)C=C1CC[C@@H]1[C@@H]2[C@@H](O)C[C@@]2(C)[C@H]1CC[C@]2(O)C(=O)CO | -7.5% (inactive)
2 | CC(=O)C(C)=O | 2.1% (active)
3 | O=c1cc(O)cc(/C=C/c2ccc(O)c(O)c2)o1 | 30.2% (active)
4 | C#CCn1c(=O)c2c(ncn2C)n(C)c1=O | -0.9% (inactive)
5 | CNCC[C@H](Oc1ccc(C(F)(F)F)cc1)c1ccccc1 | 11.2% (active)
6 | N[C@@H](Cc1c[nH]c2ccc(O)cc12)C(=O)O | 8.4% (active)
7 | O=c1[nH]c(=O)c2nc3ccccc3nc2[nH]1 | 8% (active)
8 | CN1[C@@H](CC(=O)c2ccccc2)CCC[C@H]1C[C@H](O)c1ccccc1 | 4.3% (active)
9 | NC(=Nc1ccccc1)NC(=O)c1nc(Cl)c(N)nc1N | -0.3% (inactive)
10 | O=C(OCCN1CCOCC1)C1(c2ccccc2)CCCCC1 | 2.5% (active)
11 | CC(=O)[C@H]1CC[C+]2C3CC=C4C[C@@H](OS(=O)(=O)[O-])CC[C@]4(C)C3CC[C@@]21C (stereo not given in full) | 1.8% (active)
12 | CC(N)C(=O)OC(C)(C)Cc1ccc(Cl)cc1 (stereo not given) | -3.5% (inactive)
13 | COC(=O)C1=C(C)NC(C)=C(C(=O)OC(C)(C)CN(C)CCC(c2ccccc2)c2ccccc2)C1c1cccc([N+](=O)[O-])c1 (stereo not given) | -1.4% (inactive)
14 | CC(C)(Sc1ccc(CCN(CCCCC2CCCCC2)C(=O)NC2CCCCC2)cc1)C(=O)O | 0.8% (active)
15 | CCC(=O)N1CCN(C(=O)c2ccccc2)CC1 | -5.7% (inactive)
16 | CC(N)=O | 4.6% (active)
17 | CC(C)(C=O)Cc1cc(C(C)(C)C)c(O)c(C(C)(C)C)c1 | -0.1% (inactive)
18 | Oc1ccc2ccccc2c1SSc1c(O)ccc2ccccc12 | 34.9% (active)
19 | CC[C@H](C)C(=O)O[C@H]1CCC=C2C=C[C@H](C)[C@H](CC[C@@H]3C[C@@H](O)CC(=O)O3)[C@H]21 | -6.8% (inactive)
20 | NC1(C(=O)O)CC1 | 5.5% (active)

Row | Structure (SMILES) | inhibition
21 | CC(C)COCC(CN(Cc1ccccc1)c1ccccc1)N1CCCC1 (stereo not given) | 9.6% (active)
22 | Clc1ccc2nsnc2c1NC1=NCCN1 | 1.5% (active)
23 | C1COC(NC(C2CC2)C2CC2)=N1 | 0.6% (active)
24 | C[C@@]1(C2CCCC2)Cc2cc(OCC(=O)O)c(Cl)c(Cl)c2C1=O | -4.6% (inactive)
25 | CC1COc2c(N3CCN(C)CC3)c(F)cc3c(=O)c(C(=O)O)cn1c23 (stereo not given) | -1.5% (inactive)
26 | CC(C)(C)c1ccc(/C=C/C(=O)Nc2ccc3c(c2)OCCO3)cc1 | -1.6% (inactive)
27 | Nc1ncnc2c1ncn2C1CCCC1 | -9.6% (inactive)
28 | NCCNC(=O)c1ncsc1-c1cccc(F)c1 | 0.5% (active)
29 | Nc1ncnc2nc(-c3ccc(N4CCOCC4)nc3)cc(-c3cccc(Br)c3)c12 | 10% (active)
30 | Cc1ccccc1N1C(=O)c2cc(S(N)(=O)=O)c(Cl)cc2NC1C (stereo not given) | 0.3% (active)
31 | COC(=O)Nc1nc2ccc(C(=O)c3cccs3)cc2[nH]1 | -0.8% (inactive)
32 | NC(N)=N/N=C/c1c(Cl)cccc1Cl | -2.6% (inactive)
33 | CN(C)CCCN1c2ccccc2Sc2ccc(C(F)(F)F)cc21 | 24.1% (active)
34 | C=C1C[C@@]23CC[C@H]4[C@@](C)(CCC[C@@]4(C)C(=O)OC4OC(CO)C(O)C(O)C4O)[C@@H]2CCC1(OC1OC(CO)C(O)C(O)C1OC1OC(CO)C(O)C(O)C1O)C3 (stereo not given in full) | 5.4% (active)
35 | O=S(=O)(c1cccc2c(I)cccc12)N1CCCNCC1 | 8.3% (active)
36 | OCCN(CCO)c1nc(N2CCCCC2)c2nc(N(CCO)CCO)nc(N3CCCCC3)c2n1 | 46.4% (active)
37 | CN(C)CC[C@@H](c1ccc(Br)cc1)c1ccccn1 | 7.7% (active)
38 | CCN1/C(=C/C(C)=O)Sc2ccc(OC)cc21 | 10.3% (active)
39 | O=c1[nH]c2cc(Cl)ccc2c(O)c1-c1ccc(Oc2ccccc2)cc1 | -2.9% (inactive)
40 | C=C1N=C(N=NC2=C(S(=O)(=O)[O-])[C+]=C(S(=O)(=O)[O-])[C+]=C2)[C+](COP(=O)([O-])O)C(C=O)=C1O | -3.7% (inactive)

Row | Structure (SMILES) | inhibition
41 | CC(C)c1cccc(C(C)C)c1N1C(=O)c2ccc(O)cc2C1=O | 0.3% (active)
42 | O=c1c(O)c(-c2ccc(O)c(O)c2)oc2cc(O)cc(O)c12 | 33.1% (active)
43 | COc1cccc(OC)c1OCCNCC1CSc2ccccc2O1 (stereo not given) | -0.7% (inactive)
44 | O=C(O)C1=CCCN(CCON=C(c2ccccc2)c2ccccc2)C1 | 1.1% (active)
45 | N[C@H](C(=O)O)[C@H](O)C(=O)O | 0.9% (active)
46 | NC1C=CC=C(C(=O)O)C1 (stereo not given) | -2.2% (inactive)
47 | Clc1ccccc1C(c1ccccc1)(c1ccccc1)n1ccnc1 | 10.5% (active)
48 | CCOC(=O)C1=C(C)NC(C)=C(C(=O)OC)C1c1cccc([N+](=O)[O-])c1 (stereo not given) | 1% (active)
49 | Nc1ccc(S(=O)(=O)Nc2ccnn2-c2ccccc2)cc1 | -1.7% (inactive)
50 | CC(C)COC(=O)OCN1C(=O)CN(CCN2CC(=O)N(COC(=O)OCC(C)C)C(=O)C2)CC1=O | 2.6% (active)
51 | CCCCCC(O)CCCC(=O)O (stereo not given) | 1.1% (active)
52 | COc1ccc(CN(CCN(C)C)c2ccccn2)cc1 | 1.5% (active)
53 | CNC(=O)c1cc2c(cn1)[nH]c1ccccc12 | -3.2% (inactive)
54 | O=C(O)CN(CCN(CC(=O)O)CC(=O)O)CCN(CC(=O)O)CC(=O)O | -5% (inactive)
55 | CC(=O)[C@@]1(O)CC[C@H]2[C@@H]3CCC4=CC(=O)CC[C@]4(C)[C@H]3CC[C@@]21C | -1% (inactive)
56 | O=C(O)C1CCCNC1 (stereo not given) | 1% (active)
57 | N[C@H](CCCP(=O)(O)O)C(=O)O | -1.3% (inactive)
58 | CCc1c(C)[nH]c2c1C(=O)C(CN1CCOCC1)CC2 (stereo not given) | -0.8% (inactive)
59 | CCNC(=O)[C@H]1O[C@@H](n2cnc3c(N)nc(NCCc4ccc(CCC(=O)O)cc4)nc32)C(O)[C@H]1O (stereo not given in full) | 1.5% (active)
60 | COc1cccc(OC)c1OCCNCC1COc2ccccc2O1 (stereo not given) | 1.9% (active)
